# “And” between values parts separate entries of the source, which are not always exact repeats. Equal values may be shown once. Hit rate of the full screen: of about 320,000 compounds, about 22,000 (6.9%) were called active. Another 27% or so got no clear call; they are omitted. Calls come from the whole dose curve; as a rule, active = well fitted inhibition curve with a large enough effect; inconclusive = small, poorly fitted or top-dose-only effect, or another doubt; inactive = no such curve, though single readings can be large or run the other way. Only a selection was taken, and actives are over-represented in it overall. Where a structure was tested more than once in an assay, its records may differ in their call.
# Experiment: Primary qHTS for delayed death inhibitors of the malarial parasite plastid, 96 hour incubation
# Conditions: P. falciparum luciferase reporter growth; series mostly up to 28.7 µM; activity change, negative = inhibition: at the top concentration
# Excerpt: The goal of this screen is to discover new antimalarial compounds that act by inhibiting the development of the apicoplast in the malarial parasite Plasmodium falciparum. The biochemical processes that make this organelle essential for erythrocytic stage parasites are not well understood. However, antibiotics such as azithromycin and tetracycline, which target the apicoplast translational machinery, have a potent antimalarial effect.
# We have developed a cell-based assay that measures parasite growth based on the expression of an integrated copy of a firefly luciferase reporter. To detect small molecules that cause this "delayed death" phenotype, erythrocytes infected with the luciferase-expressing parasites were incubated with compounds for either one or two generations, corresponding to 48 and 96 hours, respectively. Compounds that inhibit parasite growth in the second generation, but not the first, should be enriched in antimalarials that target the apicoplast. Growth inhibition is detected by a decrease in luciferase activity.
# Assay Provider: David Fidock and Eric Ekland, Columbia University
# Keywords: NIH Roadmap, MLPCN, MLI, MLSMR, qHTS, NCGC, qHTS, malaria, luciferase, viability
# Four microliters of infected erythrocytes (2% hematocrit, 0.05% parasitemia final concentration) in culture medium were dispensed and the plates incubated for 96 hours at 37 C in 5% CO2. Two microliters of luciferase detection reagent was added and luminescence was detected by a ViewLux (PerkinElmer) reader.
# % is set by controls: 0 for no effect and ±100 for the full control effect; potency is the fitted concentration of half-maximal effect.
SMILES,"activity change, negative = inhibition",Potency
CC(=O)Nc1ccc(S(=O)(=O)Nc2nc(-c3ccc(C(C)(C)C)cc3)cs2)cc1,–,1.65 µM (active)
COc1cc(OC)c(NC(=O)C2CCCN2C(=O)OCc2ccccc2)cc1Cl (stereo not drawn),-25.4% (inactive),–
COc1ccc(NS(=O)(=O)c2ccc(C)c(C(=O)NNC(=O)c3csc(N4CCOCC4)n3)c2)cc1,-1.4% (inactive),–
O=C(Cc1c(Cl)cccc1Cl)NC1CC1,0.175% (inactive),–
COc1ccccc1-n1ccnc(SCC(=O)NC2CCCCC2)c1=O,-12.4% (inactive),–
CC(=O)Nc1cccc(Nc2nc(-c3cccs3)nc3ccccc23)c1,–,9.28 µM (active)
CSc1nc(C)nc(C2CC2)c1C#N,10.3% (inactive),–
CCN1CCN(c2nc3c(c(=O)[nH]2)CCC3)CC1,8.13% (inactive),–
O=C(O)C1CCCN1C1=NS(=O)(=O)c2ccccc21 (stereo not drawn),31.3% (inactive),–
CC1(C)Cc2cccc(OCC(=O)Nc3nccs3)c2O1,-12% (inactive),–
O=C(O)c1ccccc1-c1ccccc1C(=O)Nc1ccccc1Br,-27.2% (inactive),–
Cc1noc(/C=C/c2ccco2)c1S(=O)(=O)N1CCC(C(=O)N2CCc3ccccc32)CC1,-96.6% (inactive),–
COc1ccccc1N(CC(=O)NC1CCCC1)C(=O)C1(C)CC(=O)N=C2C=CC(C)=CN21 (stereo not drawn),10.9% (inactive),–
COc1c(C)c2c(c(O)c1C/C=C(\C)CCC(=O)O)C(=O)OC2,–,1.61 µM (active)
COc1cc(CN2CCCC(C(=O)c3ccc(SC)cc3)C2)cc(Cl)c1O (stereo not drawn),0% (inactive),–
CC(CN1CCCCC1)c1ccccc1 (stereo not drawn),8.4% (inactive),–
CCCCNC(=S)N/N=C1\CCCCc2ccccc21,–,9.28 µM (active)
CSCCC1NC2(C(=O)Nc3ccc(Cl)cc32)[C@@H]2C(=O)N(C3CCCC3)C(=O)[C@H]12 (stereo partly drawn),–,11.7 µM (active)
O=C(Nc1ccccc1)/C(=C\c1ccco1)NC(=O)c1ccco1,14.6% (inactive),–
Cc1[nH]c2ccc(C(=O)N3CCN(C)CC3)cc2c1C,71.1% (inactive),–
CSc1ccccc1NC(=O)COC(=O)CCCOc1ccc(C)cc1,21.6% (inactive),–
COc1ccc(N(CC(=O)Nc2ccc(C)cc2C)S(=O)(=O)c2ccccc2[N+](=O)[O-])c(OC)c1,-0.583% (inactive),–
C/C(=N\NC(=S)NC(C)C)c1ccc(C(C)(C)C)cc1,–,3.7 µM (active)
COC(=O)c1ccccc1OCC(=O)N1CCN(c2ccc(Cl)cc2)CC1,10.6% (inactive),–
COc1ccc(CNC(=O)c2ccc3oc(C(C)C)nc3c2)cc1,2.72% (inactive),–
Cc1cc(OCCN2CCCC2)ccc1C(C)C,-17.9% (inactive),–

SMILES,"activity change, negative = inhibition",Potency
CC(=O)N1c2ccc(S(=O)(=O)N3CCCC(C(=O)Nc4cccc(Cl)c4)C3)cc2CC1C (stereo not drawn),-15.3% (inactive),–
Cc1ccc(CNCc2ccc3c(c2)OCO3)c(C)c1,-28.5% (inactive),–
Cc1ccc(Nc2nc(N3CCOCC3)nc(N3CCOCC3)n2)cc1Cl,-16.3% (inactive),–
O=C(c1ccc(S(=O)(=O)N2CCCC2)cc1)N1CCN(c2ccccc2F)CC1,–,4.65 µM (active)
NC(=O)C1CCN(C(=O)c2cn(-c3ccccc3)nc2-c2cccnc2)CC1,34.6% (inactive),–
Cc1cc(OC(=O)c2ccc(OC(C)C)cc2)c([N+](=O)[O-])c(=O)[nH]1,-13.8% (inactive),–
CS(=O)(=O)c1ccccc1C(=O)Nc1ccc2sccc2c1,35.9% (inactive),–
N#Cc1ccc(-c2ccc(F)cc2)nc1Sc1ccccc1,-5.08% (inactive),–
CCC(=O)Nc1ccc2nn(-c3ccc(F)cc3)nc2c1,0% (inactive),–
Nc1ccc(Cl)c(S(=O)(=O)Nc2ccccc2Cl)c1,4.92% (inactive),–
Cc1nc2ccccc2nc1N/N=C/c1ccc(O)cc1O,–,2.94 µM (active)
N#Cc1ccc(Oc2cc(C(F)(F)F)nc(-c3ccccn3)n2)cc1,115% (inactive),–
O=C(NC(=S)Nc1ccc(Cl)c(C(=O)O)c1)c1cncc(Br)c1,11.9% (inactive),–
COc1ccc(CCNC(=O)C2CCCN(S(=O)(=O)c3ccc(OC)cc3)C2)cc1 (stereo not drawn),17.3% (inactive),–
CC1CCN(S(=O)(=O)c2ccc(S(=O)(=O)NCc3ccco3)cc2)CC1,-27.6% (inactive),–
Cc1cc(OCC(=O)Nc2c(C)n(C)n(-c3ccccc3)c2=O)ccc1[N+](=O)[O-],-12.6% (inactive),–
O=C(COC(=O)c1ccccc1F)Nc1cc(S(=O)(=O)N2CCOCC2)ccc1N1CCCC1,-15.9% (inactive),–
Cc1cccc(N(Cc2ccccc2)C(=O)c2cc(S(=O)(=O)N3CCOCC3)ccc2F)c1,–,11.7 µM (active)
COc1cccc(N(CC(=O)N2CCc3ccccc3C2)S(C)(=O)=O)c1,-3.71% (inactive),–
Cc1nn(C)c(Cl)c1CN1CCC(n2nccc2NC(=O)C2CCCC2)CC1,30.4% (inactive),–
COCCNC(=O)NC(=O)COC(=O)C1(c2ccc(Cl)cc2)CC1,23.1% (inactive),–
CC(=O)Nc1ccc(-c2nc3ccccc3o2)cc1,-22.4% (inactive),–
COc1ccccc1CNC(=O)CCCN1C(=O)NC2(CCCC2)C1=O,-3.02% (inactive),–
O=C1C=C(c2cccc(Cl)c2O)C[C@@H](c2ccc(F)cc2)C1,–,4.65 µM (active)
COC(=O)C1=C(O)/C(=C/c2ccc(OCC(=O)Nc3ccccc3)cc2)N=C1C,6.94% (inactive),–
CC1CCC(N2CC(=O)N(Cc3ccc4c(c3)OCO4)C(c3ccc(F)cc3)C2=O)CC1 (stereo not drawn),–,9.28 µM (active)

SMILES,"activity change, negative = inhibition",Potency
CCn1c(SCC(=O)NNC(=O)c2ccc(OC)cc2)nnc1C(C)C,-16.7% (inactive),–
COc1cccc(NC(=O)c2ccc(S(=O)(=O)N(C)C)cc2)c1,4.96% (inactive),–
CCNS(=O)(=O)c1ccc(CCC(=O)N2CCN(c3ccc(OC)cc3)CC2)cc1,19.3% (inactive),–
COc1ccccc1OCC(=O)Nc1ccccc1C(=O)NC1CC1,45.6% (inactive),–
CC(C)C[C@@H](CO)N1CCN(Cc2ccc(O)cc2)CCC1=O,78.9% (inactive),–
O=C(O)C1=NN(c2c(F)c(F)cc(F)c2F)C(=O)CC1,20.6% (inactive),–
CSc1cccc(NC(=O)CN2C(=O)COc3ccc(S(=O)(=O)N4CCOCC4)cc32)c1,8.78% (inactive),–
CC1CCCCC12NC(=O)N(CC(=O)Nc1ccc(S(=O)(=O)Nc3ncccn3)cc1)C2=O (stereo not drawn),-18.3% (inactive),–
O=C(CCc1ccc(S(=O)(=O)N2CCOCC2)cc1)NN=C1CCCCCCC1,7.59% (inactive),–
CC(C)c1nc2sc3c(c2c(=O)n1N)CC(C)(C)OC3,–,4.65 µM (active)
COc1cc(Cl)c(C)cc1NC(=O)CSc1nnc(-c2ccco2)n1CC(C)C,–,10.4 µM (active)
COc1ccc(-c2cc(=O)oc3cc(OCC(=O)N[C@@H](Cc4c[nH]c5ccccc45)C(=O)O)ccc23)cc1,30.8% (inactive),–
CCS(=O)(=O)Nc1cc(C(=O)OC)ccc1C(=O)OC,–,10.4 µM (active)
CCOC(=O)N1CCC(NC(=O)Cc2cn(C)c3ccccc23)CC1,34.3% (inactive),–
CNS(=O)(=O)c1cccc(C(=O)OCCCC(=O)c2ccccc2)c1,-12.1% (inactive),–
CS(=O)(=O)c1ccc2nc(NC(=O)c3ccc(N4CCCC4=O)cc3)sc2c1,5.19% (inactive),–
O=C(NNC(=O)c1cc(S(=O)(=O)N2CCCCC2)ccc1Cl)c1ccccc1O,-25.4% (inactive),–
O=C(CN1C(=O)NC2(CCCC2)C1=O)NCC1CCCO1 (stereo not drawn),10.6% (inactive),–
O=S(=O)(c1ccc(Br)cc1)n1ccc2ccccc21,–,2.62 µM (active)
CC1CCN(C(=O)COC(=O)CCC(=O)c2cccs2)CC1,0.599% (inactive),–
Nc1ccn(CC(=O)N2CCN(c3ccccn3)CC2)c(=O)n1,64.8% (inactive),–
O=C(c1ccccc1)N1CCN(C(=O)c2cc3nc(-c4ccccc4)cc(C(F)(F)F)n3n2)CC1,-1.61% (inactive),–
O=C(c1ccccc1)c1ccc(OCC(O)CN2CCCC2)cc1 (stereo not drawn),-1.41% (inactive),–
COc1cccc(C(C(=O)NC2CCCC2)N(C(=O)c2ccco2)c2cccc(C(C)=O)c2)c1OC (stereo not drawn),-24.7% (inactive),–
Cc1ccccc1OCc1nnc(SCC(=O)N2c3ccccc3Sc3ccc(Cl)cc32)o1,–,13.1 µM (active)
COc1ccc(/C=N/Nc2cc(N3CCOCC3)nc(C)n2)c(OC)c1,-10.6% (inactive),–

SMILES,"activity change, negative = inhibition",Potency
O=C(/C=C/c1cccc(C(F)(F)F)c1)N1CCN(c2ccccn2)CC1,12.2% (inactive),–
O=C(O)C1CCCCC1C(=O)N1CCN(S(=O)(=O)c2ccc(F)cc2)CC1 (stereo not drawn),29.1% (inactive),–
COc1ccc(-c2nnn(CC(=O)N(CCO)C(C(=O)NC3CCCC3)c3ccc(F)cc3)n2)cc1 (stereo not drawn),11.1% (inactive),–
COc1ccc(CCNCc2c(-c3ccccc3)n(C)c3ccccc23)cc1,–,10.4 µM (active)
Cc1nc2c(c(=O)n1Cc1ccco1)c1nc3ccccc3nc1n2Cc1ccccc1,27.6% [at 5.75 µM] (inactive),–
O=C(Oc1ccc(-c2nnco2)cc1)c1ccc(F)c(S(=O)(=O)N2CCOCC2)c1,-11.3% (inactive),–
O=C(CCc1nnc2ccc(NCc3ccccc3Cl)nn12)NCC1CCN(C2CCCC2)C1 (stereo not drawn),–,5.22 µM (active)
COc1ccc(CNC(=O)CN(C(=O)c2csnn2)c2cnc3ccccc3c2)cc1,-6.61% (inactive),–
CN(C)S(=O)(=O)c1cccc(NC(=O)COC(=O)c2cc(=O)[nH]c(=O)[nH]2)c1,6.59% (inactive),–
Cc1cccc(N2C(=O)c3ccc(C(=O)Nc4cccc(C(=O)O)c4)cc3C2=O)c1,–,13.1 µM (active)
O=C(O)c1[nH]c2ccccc2c1C(c1cccc(O)c1)c1c(C(=O)O)[nH]c2ccccc12,31.7% (inactive),–
O=C(Nc1cc2c3c(c1)CC(=O)N3CCC2)c1ccccc1F,-13% (inactive),–
O=[N+]([O-])c1ccc(N=Cc2c(O)ccc3ccccc23)cc1,17.6% (inactive),–
CN=C(NC#N)NCCSCc1nc[nH]c1C,–,inactive and 13.5 µM (active)
O=C(Nc1n[nH]c(C(F)(F)F)n1)c1cccs1,41.7% (inactive),–
C=C1CCC(N(O)c2cc(C)on2)C(=C)CCC2C1CC2(C)C (stereo not drawn),–,4.65 µM (active)
COc1ccc([C@H]2CC(=O)C=C(/C=C/c3ccc(Cl)cc3)C2)cc1,37.3% (inactive),–
Cc1ccc(S(=O)(=O)N(C)CC(=O)NC2CCCC2)cc1,-4.78% (inactive),–
Cc1nc(-c2nnc(SCC(=O)Nc3cc(C(F)(F)F)cc(C(F)(F)F)c3)n2C)cs1,25.6% (inactive),–
Cc1ccc(Cl)c(OCC(=O)NN2CCN(C)CC2)c1,7.77% (inactive),–
Cc1cc(S(=O)(=O)c2cc3ccc(O)c(C)c3oc2=O)ccc1F,4.07% (inactive),–
O=C(O)c1ccc(F)c(S(=O)(=O)Nc2ccccc2)c1,24.9% (inactive),–
O=C(Nc1ccc(F)cc1)N1CCCC(c2nc3c(nnn3Cc3ccccc3Cl)c(=O)[nH]2)C1 (stereo not drawn),16.6% (inactive),–
CCN(CC)S(=O)(=O)c1ccc(N2CCOCC2)c(C(=O)O)c1,9.21% (inactive),–
COCc1c(C(=O)OCC(=O)Nc2ccc(OC(F)F)cc2)oc2ccccc12,-20.6% (inactive),–
